Molecules are shown by their SMILES. Records with an inconclusive call do not appear. Active and inactive are the calls of the source. The call rests on the fitted dose curve; in most records, active means well fitted cell-killing curve with a large enough effect; inconclusive means small, poorly fitted or top-dose-only effect; inactive means flat fitted curve, though single readings scatter.

This experiment can be described thus: Confirmation and Secondary Assay for Modulators of Hemoglobin Beta Chain Splicing at IVS2 654 locus: Cytotoxicity. The settings on record: HBB IVS2-654 splicing reporter cells. From the text: NIH Chemical Genomics Center [NCGC]
NIH Molecular Libraries Screening Centers Network [MLSCN]
PI Name: Dr. Ryszard Kole
Modulation of Alternative Splicing as Therapy
Abnormal splicing is associated with a number of diseases, including cancer and genetic diseases such as cystic fibrosis, muscular dystrophy and beta-thalassemia. Alteration of disease associated splicing patterns provides a promising target for treatment. […] Mutations in the second intron of the b-globin gene at positions 654 or 705 are clinically relevant and cause mis-splicing which results in an out of frame gene product.
Examination of toxicity of select compounds in EGFP-654 HeLa Cells
HeLa cell lines were stably transfected with a construct in which the EGFP (enhanced green fluorescent protein) cDNA was interrupted by the second intron of the beta-globin gene (IVS2-654). The ISV2 intron contains mutations which cause mis-splicing of EGFP and premature termination of EGFP which results in a nonfluorescent protein product. […] Expression of the transgene was driven by the CMV promoter. Compounds, and related structures identified in the primary screen as potential splicing modulation were examined for their effects on cell toxicity in this follow up assay .
NCGC Assay Protocol Summary:
Toxicity Screening. Freshly thawed HeLa EGFP-654 cells were seeded in 5 ul of optimem media (Invitrogen) containing 2 % fetal calf serum (Hyclone) and 1x penicillin/streptomycin (Invitrogen) at a concentration of 500 cells per well in 1536-well plates. Cells were incubated overnight at 37C in 5% CO2. The next day, cells were treated with DMSO, 500 nM antisense ISV2 654 PNA control oligo, or library compound and allowed to grow at 37C in 5% CO2 for 2 days. Cells were treated with 5 ul/well of freshly prepared ATPlite (Perkin Elmer) and cells were allowed to lyse at room temperature for 5 minutes. Luminescence was captured on an Viewlux CCD imager (Perkin Elmer) using a 15 second integration time and cell death was measured by comparing compound treatments to DMSO treatment (no cell death). […]
On to `CC(=O)[O][Hg][c]1ccccc1`, for which the Potency is 12.6 µM (active).

For `O=c1[nH]cc(F)c(=O)[nH]1`, the Potency was 12.6 µM (active). As for `[Cl-].[Cl-].[Hg+2]`, the figure is 0.398 µM (active).

The values are drawn from PubChem BioAssay AID931 (National Center for Advancing Translational Sciences (NCATS), 2007).
